This assay can be described thus: NCI Yeast Anticancer Drug Screen. Data for the bub3 strain (AID 167). Particulars: S. cerevisiae bub3 mutant strain, active compounds read high. On the procedure:
Growth inhibition of yeast strains with defined genetic alterations is measured as a screen for potential anti-cancer activity. Selected strains with alterations in DNA damage repair or cell cycle control were exposed to compounds and growth inhibition was measured relative to vehicle treated controls. The strain used in this assay is bub3

Where [1] appears, read: at 5.0 µM (retest, dose inferred, filed as 0.5).
The mark [2] stands for this setting: at 50.0 µM (retest, dose inferred, filed as 5.0).

Each structure is given as a SMILES string. This is part of a sample that, as a whole, favours compounds with a hit. Of some 79,000 tested, about 15% had one in any assay. Unmarked numbers belong to inactive results. The source made the active and inactive calls. Rule as the data show it: active = growth inhibition above about 70%; inactive = the rest.

In the case of `CCOC(=O)N1CCN(CCCCCCOc2ccc(C(C)(C)C)cc2)CC1`, the growth inhibition reads like this: under setting [1], 7%; under setting [2], 76% (active); (at 50.0 µM) 96.7% (active).
With `CCCCCCCCCCCC[N+]1(C)CCCC1c1cccnc1` (configuration not stated), the growth inhibition by setting is: under setting [1], 27%; under setting [2], 92% (active); (at 50.0 µM) 97.5% (active).
Turning to `CCOC(=O)C1=C(Nc2ccc(Br)cc2)OC/C1=N\NC(=O)c1ccccc1O`, the growth inhibition was 1% under setting [1], 1% under setting [2] and 66.8% (at 50.0 µM).
On to `CCCCCCNC(=S)N/N=C(\C)c1ccccn1`, for which the growth inhibition by setting is: under setting [1], 98% (active); under setting [2], 99% (active); (at 50.0 µM) 90.5% (active).
With `CC(C)[C@@H]1CC[C@@H](C)C[C@H]1OC(=O)NN`, the growth inhibition under setting [1] was 6%, the growth inhibition under setting [2] is 84% (active) and the growth inhibition (at 50.0 µM) is 80.5% (active).
On the same counts, the results for `COC(CC[P+](c1ccccc1)(c1ccccc1)c1ccccc1)(C(=O)c1ccccc1)c1ccccc1` (configuration not stated) are 94% (active), 100% (active) and 99.7% (active).
Regarding `CS(=O)(=O)c1cc(=O)c2ccccc2s1`, the growth inhibition runs as follows: under setting [1], -3%; under setting [2], 100% (active); (at 50.0 µM) 31.6%.
Take `O=C(N/N=C/c1cc(Br)ccc1O)c1ccccc1`: the growth inhibition is 79% (active) under setting [1], 89% (active) under setting [2] and -12.6% (at 50.0 µM).
Turning to `CCOC(=O)/C(=C/c1ccc(Cl)cc1)N(CC)CC`, the growth inhibition is 9% under setting [1], 36% under setting [2] and 64.8% (at 50.0 µM).
As to `CC(=O)Nc1c(Cl)ccc2c1Cc1cc([N+](=O)[O-])ccc1-2`, the growth inhibition is, setting by setting: under setting [1], -7%; under setting [2], 10%; (at 50.0 µM) 10.7%.
On the same counts, the results for `Cc1cccc2c1Oc1ccccc1C2N1C(=O)/C(=C/c2cccs2)SC1=S` (configuration not stated) are -8%, -4% and 26.4%.
Consider `O=c1c2ccccc2sc2c1c(N(CCO)CCO)cc1ccccc12`, for which the growth inhibition reads like this: under setting [1], -5%; under setting [2], 93% (active); (at 50.0 µM) 96.8% (active).
As to `C=CCc1cc(C(=O)OCC)cc(OC)c1O`, the growth inhibition is 19% under setting [1], 95% (active) under setting [2] and 74% (active) (at 50.0 µM).
On the same counts, the results for `COCc1ccc([N+](=O)[O-])o1` are 2%, 36% and 1.2%.

The record behind these values is PubChem BioAssay (NCI).
